The term AC50 denotes the concentration giving half of the maximal activity seen.

The structures appear in SMILES notation. Records with an inconclusive call do not appear. Calls of active or inactive are those of the source. The calls were made as follows: active = hit-call score of the fitted dose curve at least 0.9, where 1 is the maximum; inconclusive = response in the unintended direction; inactive = score below 0.9.

From PubChem BioAssay (EPA / NIEHS) come the findings set out here.

Assay [1] addresses Cellular tumor antigen p53 (Homo sapiens) (UniProt P04637). Nature of the assay: TOX21_p53_BLA_p2_ratio: Tox21 HCT-116 p53 Agonism Beta-lactamase Assay, Ratio, Phase 2 (AID 2283592). The method, boiled down:
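Ratio endpoint: beta-lactamase cleavage of CCF4-AM, blue (460 nm) over green (530 nm). HCT116 reporter line; 16 h treatment, 37C; substrate 2 h RT.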

The nature of assay [2]: TOX21_p53_BLA_p3_viability: Viability Assessment in the Tox21 HCT-116 p53 Agonism Beta-lactamase Assay, Phase 3 (AID 2283593).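 Also: cells exposed to compound for 16 h before reading.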 The method, boiled down: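 HCT-116 cells (4000/well) rested 5 h at 37C, then got DMSO compounds by pin tool (217-fold dilution) for 16 h at 37C, 5% CO2. After the bla read, CellTiter-Glo was added and luminescence read at 30 min, room temperature.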

Assay [3] has as its target Cellular tumor antigen p53 (Homo sapiens) (UniProt P04637). The experiment in a line: TOX21_p53_BLA_p3_ratio: Tox21 HCT-116 p53 Agonism Beta-lactamase Assay, Ratio, Phase 3 (AID 2283596). Put shortly:
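Cells were seeded at 4000/well, rested 5 h at 37C, then dosed with DMSO compound solutions (217-fold dilution) for 16 h. CCF4-AM substrate was loaded for 2 h at room temperature, and the 460/530 nm emission ratio was fitted for gain of signal versus DMSO.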

Assay [4] can be described thus: TOX21_p53_BLA_p4_viability: Viability Assessment in the Tox21 HCT-116 p53 Agonism Beta-lactamase Assay, Phase 4 (AID 2283597).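 Also: hits lower the luminescence signal meaning cytotoxicity.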 Put shortly:
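Cytotoxicity was inferred from loss of CellTiter-Glo luminescence. HCT116 cells had been dosed with compounds after 5 h plating, incubated 16 h at 37C and 5% CO2, and exposed to the CCF4-AM substrate for 2 h.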

The nature of assay [5]: TOX21_p53_BLA_p5_viability: Viability Assessment in the Tox21 HCT-116 p53 Agonism Beta-lactamase Assay, Phase 5 (AID 2283600). The method, boiled down: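 Luciferase-coupled ATP quantitation of cells treated for 16 h (37C, 5% CO2) with test chemicals delivered in DMSO via a 217-fold dilution; 4000 cells/well; reagent incubated 30 min at room temperature before luminescence reading.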

The target of assay [6] is Cellular tumor antigen p53 (Homo sapiens) (UniProt P04637). Nature of the assay: TOX21_p53_BLA_p4_ratio: Tox21 HCT-116 p53 Agonism Beta-lactamase Assay, Ratio, Phase 4 (AID 2283601). The method, boiled down:
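HCT116 cells carrying an inducible beta-lactamase reporter were plated at 4000 cells/well, rested 5 h, then exposed to compounds in DMSO (217-fold dilution) for 16 h at 37C. CCF4-AM substrate was loaded 2 h at room temperature; 460/530 nm emission ratio scored gain-of-signal versus DMSO.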

For assay [7] the target is unchanged. The experiment in a line: TOX21_p53_BLA_p5_ratio: Tox21 HCT-116 p53 Agonism Beta-lactamase Assay, Ratio, Phase 5 (AID 2283599). Put shortly: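 HCT-116 cells carrying a p53-inducible beta-lactamase reporter were seeded at 4000 cells/well and dosed after 5 h with compound in DMSO (217-fold dilution). After 16 h at 37C, CCF4-AM substrate was added for 2 h, and the 460/530 nm emission ratio was scored as gain-of-signal versus DMSO.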

Sequence of Cellular tumor antigen p53 (Homo sapiens) (P04637 whole entry, looked up): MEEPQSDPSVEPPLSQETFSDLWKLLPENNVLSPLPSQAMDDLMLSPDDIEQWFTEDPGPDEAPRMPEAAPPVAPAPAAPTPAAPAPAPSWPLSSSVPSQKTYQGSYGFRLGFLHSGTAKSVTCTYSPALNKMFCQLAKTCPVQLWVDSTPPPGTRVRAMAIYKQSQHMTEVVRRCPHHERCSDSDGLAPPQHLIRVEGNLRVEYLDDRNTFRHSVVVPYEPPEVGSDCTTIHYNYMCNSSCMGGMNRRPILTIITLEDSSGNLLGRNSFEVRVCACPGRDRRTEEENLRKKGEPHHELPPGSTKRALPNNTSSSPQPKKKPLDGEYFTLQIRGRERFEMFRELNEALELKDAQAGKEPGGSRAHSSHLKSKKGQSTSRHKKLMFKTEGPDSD

Consider `O=S(O)(O)=S`, for which the result in assay [1], in assay [2], in assay [3], in assay [4], in assay [5] and in assay [6] was inactive.
For the compound `CCO[Si](CC(C)C)(OCC)OCC`, the outcome in assay [1], in assay [2], in assay [3], in assay [4], in assay [7] and in assay [6] was inactive.
For the compound `CO[Si](CCCNCCC[Si](OC)(OC)OC)(OC)OC`, the result in assay [1], in assay [2], in assay [3], in assay [4], in assay [5] and in assay [6] was inactive.
With `C=C(C)C(=O)OCCCC`, the result in assay [1], in assay [2], in assay [3], in assay [4], in assay [7] and in assay [6] was inactive.
`O=C(O)Cc1ccc(Cl)cc1Cl`: the outcome in assay [1], in assay [2], in assay [3], in assay [4] and in assay [5] was inactive.
Turning to `CCCC(CC)CCCCCCCN` (stereo unspecified), the outcome in assay [1], in assay [4], in assay [5] and in assay [6] was inactive. Moreover, the results for the AC50 in assay [2] and in assay [3] were 81000 nM (active) and 79200 nM (active), respectively.
Turning to `O=S(=O)(O)CCCS(=O)(=O)O`, the result in assay [1], in assay [2], in assay [3], in assay [4], in assay [7] and in assay [6] was inactive.
Turning to `CC(C)NCC(O)c1ccc2ccccc2c1` (stereo unspecified), the outcome in assay [1], in assay [2], in assay [3], in assay [4], in assay [7] and in assay [6] was inactive.
`COc1ccccc1OC(=O)Oc1ccccc1OC`: the outcome in assay [1], in assay [2], in assay [3], in assay [4] and in assay [6] was inactive.
As to `COc1ccc(C=CC(=O)OCCC(C)C)cc1`, the result in assay [1], in assay [2], in assay [3], in assay [4] and in assay [5] was inactive.
Turning to `CCN(CC)C(=O)Nc1ccc(OCC(O)CNC(C)(C)C)c(C(C)=O)c1` (stereo unspecified), the result in assay [1], in assay [2], in assay [3], in assay [4] and in assay [5] was inactive.
Take `Nc1ccn(C2CO[C@H](CO)O2)c(=O)n1` (stereo partly specified): the AC50 in assay [1] is 0.0586 nM (active); in assay [3], 0.0596 nM (active); in assay [7] it was 0.329 nM (active); in assay [6], 0.0816 nM (active). Further, the compound was called inactive in assay [2] and in assay [4].
Turning to `O=C(NCCO[N+](=O)[O-])c1cccnc1`, the result in assay [1], in assay [2], in assay [3], in assay [4], in assay [5] and in assay [6] was inactive.
Regarding `CO[C@@H]1[C@@H](OC(N)=O)[C@@H](O)[C@H](Oc2ccc3c(O)c(NC(=O)c4ccc(O)c(CC=C(C)C)c4)c(=O)oc3c2C)OC1(C)C`, the result in assay [1], in assay [2], in assay [3], in assay [4] and in assay [5] was inactive.
Consider `CCCCCCCCS`, for which the result in assay [1], in assay [2], in assay [3], in assay [4], in assay [7] and in assay [6] was inactive.
For the compound `CCN(C=O)CC`, the result in assay [1], in assay [2], in assay [3], in assay [4] and in assay [5] was inactive.
On to `Cc1cc(C2CCCCC2)n(O)c(=O)c1`, for which the outcome in assay [1], in assay [2], in assay [3], in assay [4], in assay [7] and in assay [6] was inactive.
